TDP1 block: blocks human tyrosyl-DNA phosphodiesterase 1. hit rate 0.28% among 350,000. recombinant TDP1, AlphaScreen DNA substrate cleavage. Q9NUW8. Potency, µM (top dose mostly 130 µM), inactives show at the highest dose activity change, negative = inhibition, usual class: inhibitors; also: potency is read from the fitted curve at half-maximal effect; nearly all actives have a fitted effect of over 40% in size
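Here, a 5' biotin and 3' phosphotyrosine-FITC DNA oligonucleotide reports Tdp1 activity: intact substrate bridges AlphaScreen beads, while cleavage leaves a 3' phosphate and drops signal. All incubations at room temperature.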
PI5P4K alpha inh: inhibitors of human PI5P4K alpha; P48426; PI5P4Kalpha enzyme, ADP-Glo luminescence, 60 min; active compounds read low; max response, %; hit rate 1.2% among 330,000; active = max response of -50% or lower; inconclusive = between -30% and -50%; inactive = -30% or higher; also: value at the top dose of about 77 µM
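ADP-Glo luminescence end-point read after a 60 min room-temperature kinase reaction of PI5P4Kalpha plus substrate, initiated with ATP at 5 microM final. Buffer: 0.038 M HEPES pH 7.4, EGTA, 0.1% CHAPS, 5% DMSO.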
FEN1 inh: blocks human flap endonuclease 1; Recombinant FEN1 flap cleavage, fluorescence, 15 min; AID 588795; hit rate 0.35% among 390,000; Potency, µM (titrated, usually from 114 µM), without a hit: at the highest dose activity change, negative = inhibition, actives largely listed as inhibitors; also: potency is read from the fitted curve at half-maximal effect; nearly all actives have a fitted effect of over 65% in size
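In this screen, 50 nM flap DNA substrate was added to 10 nM FEN1 pretreated with compound for 15 min at room temperature; cleavage was followed with reads at 0 and 15 min, and Hill fitting gave concentration–response parameters.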
Tb PFK block: blocks T. brucei phosphofructokinase | O15648 | T. brucei PFK, ADP-Glo luminescence | Potency, µM (series often up to 57.5 µM), for inactives: top-dose activity, negative = inhibition, actives largely listed as inhibitors | hit rate 0.17% among 330,000;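 also: potency is read from the fitted curve at half-maximal effect; 0% = uninhibited 1x PFK enzyme wells and -100% = no-enzyme wells; nearly all actives have a fitted effect of over 60% in size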
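PFK 1.25 nM, F6P 0.5 mM, ATP 0.1 mM, 0.1 M TEA pH 8.0, 5 mM MgCl2, 0.01% Tween20, 0.1% BSA; 45 min RT. ADP-Glo readout. qHTS titration up to 57 uM; curves fitted, compounds curve-classed.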
WRN inhibitor: WRN helicase (human) inhibition; Q14191; WRN helicase unwinding, fluorescent forked duplex, kinetic; Potency, µM (highest dose often 114 µM), for the others: at the highest dose activity change, negative = inhibition, usual class: inhibitors; hit rate 0.46% among 360,000; also: potency is read from the fitted curve at half-maximal effect; nearly all actives have a fitted effect of over 55% in size
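WRN at 20 nM final was preincubated with compound for 15 min at room temperature; reaction started with 100 nM forked duplex oligonucleotide carrying fluorophore and quencher plus 2 mM ATP (final). Unwinding followed kinetically by red fluorescence (ex 525/em 598 nm).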
PGK inhibitor: blocks T. brucei phosphoglycerate kinase; P07378; PGK/GAPDH coupled, Kinase-Glo luminescence, 60 min; Potency, µM (titrated, usually from 57.5 µM), for inactives: top-dose activity change, negative = inhibition, actives largely listed as inhibitors; hit rate 0.043% among 380,000; also: potency is read from the fitted curve at half-maximal effect; nearly all actives have a fitted effect of over 60% in size
Target sequence (P07378 whole entry, looked up): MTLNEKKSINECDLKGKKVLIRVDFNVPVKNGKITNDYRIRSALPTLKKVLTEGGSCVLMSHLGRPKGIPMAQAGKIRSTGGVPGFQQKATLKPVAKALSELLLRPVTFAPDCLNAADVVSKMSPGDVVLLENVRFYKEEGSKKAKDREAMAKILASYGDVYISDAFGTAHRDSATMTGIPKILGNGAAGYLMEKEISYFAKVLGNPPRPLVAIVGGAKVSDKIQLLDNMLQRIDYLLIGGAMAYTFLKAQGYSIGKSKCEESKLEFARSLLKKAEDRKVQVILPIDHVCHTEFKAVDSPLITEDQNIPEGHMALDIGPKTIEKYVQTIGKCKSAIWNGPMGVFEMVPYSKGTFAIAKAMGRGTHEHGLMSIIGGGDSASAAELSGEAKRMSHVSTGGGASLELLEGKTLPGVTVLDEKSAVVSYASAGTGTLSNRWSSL
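Recombinant glycosomal PGK reaction used 1,3-bisphosphoglycerate generated in-well by GAPDH (100nM final) in 100mM TEA pH 7.6, 5mM MgCl2, 0.01% Tween-20. After 60 minutes at room temperature, ATP was read by Kinase-Glo Plus luminescence end-point.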
The depositor's hits bear a star; i = inactive; ? = inconclusive; / = no result given; [ ] = dose if it differs, or a comment. Only some compounds are listed: those with a hit (about 1.5% of all), similar ones and a draw of the others. Unless noted, calls follow the shape of the dose curve; as a rule, active = well fitted curve in the direction sought with a large enough effect; inconclusive = small, poorly fitted or top-dose-only effect, or another doubt; inactive = no such curve, though single readings can be large; an effect the other way counts as inactive or inconclusive. Unless noted, % is scaled to controls: 0 for no effect and ±100 for the full control effect.

SMILES	TDP1 block	PI5P4K alpha inh	FEN1 inh	Tb PFK block	WRN inhibitor	PGK inhibitor
c1nc(NCC2CCCO2)c2ccc(-c3ccc4c(c3)OCO4)cc2n1 (centres undefined)	-1%	/	/	/	/	/
C/C(=N/NC(N)=S)c1cc2ccc(O)cc2oc1=O	6%	?	12%	-15%	-5%	?
N#CC1=C2SCN(Cc3ccccc3)CN2C(=O)CC1c1cccs1 (centres undefined)	-10%	-59*	?	-24%	0%	-5%
COc1ccc2[nH]c(C)c(C(=O)CN(C)CC(OC)OC)c2c1	/	/	9%	/	/	/
O=C1c2ccccc2C(=O)N1c1cccc(Cl)c1	0%	/	/	/	/	/
O=C(CSc1nc2ccccc2o1)N/N=C/c1ccccc1	-1%	3	14%	4%	-2%	0%
O=c1cc(CN2CCN(S(=O)(=O)c3ccccc3)CC2)nc2sccn12	3%	-1	16%	0%	-3%	11%
C#CCOCCOCCOCCNc1nc(N2CCN(C(=O)C(Cc3cc4ccccc4[nH]3)n3cc(C(N)Cc4ccc(O)cc4)nn3)CC2)nc(N2CCN(C(=O)C(Cc3cc4ccccc4[nH]3)n3cc(C(N)Cc4ccc(O)cc4)nn3)CC2)n1 (centres undefined)	9%	-92*	-12%	10%	-12%	-8%
COc1ccc(C(=O)Nc2ccc(-c3n[nH]c(=S)o3)cc2)cc1	/	-55*	-23%	2%	-15%	-10%
C#CCOCCOCCOCCNc1nc(N2CCN(C(=O)CCCCCCCCCCNC(=O)[C@@H](CCSC)n3cc(CCO)nn3)CC2)nc(N2CCN(C(=O)CCCCCCCCCCNC(=O)[C@H]([C@@H](C)CC)n3cc(CCCCCN)nn3)CC2)n1	13%	-54*	79µM*	?	?	8%
CC(=O)C1=C(O)C(=O)N(Cc2ccccc2)C1c1ccc(Cl)cc1 (centres undefined)	/	3	?	-8%	-3%	1%
O=C(Nc1ccc([N+](=O)[O-])cc1)C(=O)Nc1cccc(C(=O)O)c1	0%	-60*	-3%	-1%	-2%	?
Cc1cc(C)n(Cc2ccc(C(=O)O)cc2)n1	3%	/	-1%	2%	-8%	i
CC1=CC(=O)C=CC1=Nc1ccc(N(C)C)cc1	/	-95*	/	/	-2%[57.1 µM]	/
Cc1cccc(N2CCN(C(=O)NCc3noc4ccccc34)CC2)c1C	5%	/	89µM*	/	/	0%
CC(=O)c1ccc(NC(=O)CSc2ccsc2[N+](=O)[O-])cc1	/	-81*	-4%	-4%	?	-5%
S=c1[nH]nc(NCCCN2CCOCC2)s1	11%	-69*	?	1%	-6%	-1%
O=C(OCCCOC(=O)c1ccccc1O)c1ccccc1O	18µM*	/	/	4%	/	/
Cc1cccc2c(N=Nc3ccc(S(=O)(=O)Nc4ccc(Cl)cc4)cc3[N+](=O)[O-])c(O)[nH]c12	8%	-74*	-3%	7%	-13%	1%
CN(C)c1ccc(N=Nc2ccc(S(N)(=O)=O)cc2)cc1	-18%	-16	-6%	?	-19%	-7%
O=C(O)c1ccc(Nc2c3ccccc3nc3ccccc23)cc1	/	-3	-1%	0%	-9%	-3%
CC(C)[C@H](NS(=O)(=O)c1cccc(Cl)c1)C(=O)OCC(=O)NC(=O)CN1CCCC1=O	25µM*	-6	-18%	?	-9%	-24%
CO[C@@H]1COC(=O)[C@H](C)NC(=O)[C@@H](C)COC(=O)[C@H](C)NC(=O)C/C=C\[C@H]1C	2%[21 µM]	/	/	/	/	/
Cc1ccc(C)c(OCC(=O)Nc2cc(NC(=O)COc3cc(C)ccc3C)cc(C(=O)O)c2)c1	50µM*	0	-25%	?	?	-19%
N#CC1=C(N)SC(N)=C(C#N)C1c1c(Cl)cccc1Cl	5%	-65*	1%	-5%	-11%	-3%
SMILES	TDP1 block	PI5P4K alpha inh	FEN1 inh	Tb PFK block	WRN inhibitor	PGK inhibitor
Cc1cc(/C=N/Nc2ccc([N+](=O)[O-])cn2)c(C)n1-c1ccc(C(=O)O)cc1	/	-84*	?	?	50µM*	-25%
NS(=O)(=O)c1ccc(NC(=S)NNC(=O)c2ccc(Br)o2)cc1	6%	2	5%	0%	2%	-5%
COc1ccc2nc(-n3c(O)c(C4=c5ccccc5=NC4=O)[nH]c3=S)sc2c1	-8%	-67*	32µM*	1%	25µM*	?
CCOC(=O)c1cc2c(=O)n3ccccc3nc2n(Cc2ccco2)c1=NC(=O)c1cccc(C)c1	0%	/	0%	/	/	15%
CCCCNC(=O)c1sc(=S)n2c1[nH]c(=O)c1ccccc12	1%	-1	?	7%	?	1%
C=CC1=C[C@@H](O)C2OC2C12OCCCO2 (some centres undefined)	3%[21 µM]	/	/	/	/	/
COc1ccc(S(=O)(=O)N2CCC(C(=O)NCc3cccnc3)CC2)cc1OC	4.5µM*	0	2%	0%	17%	-10%
O=c1[nH]c(/C=C/c2ccccc2F)nc2ccccc12	45µM*	2	15%	0%	8%	-8%
CC(=O)Oc1cc(C(=O)OCC(=O)NC23CC4CC(CC(C4)C2)C3)cc(OC(C)=O)c1OC(C)=O	/	?	14µM*	/	14µM*	?
CCC1CO1 (centres undefined)	3%	/	/	/	/	/
COC(=O)c1ccn(CC(=O)NC2CCCCC2)n1	28µM*	-20	0%	-14%	-1%	-15%
Fc1cc(F)cc(Nc2nc(NC3CCCC3)nc(C3CO3)n2)c1 (centres undefined)	2%	/	/	/	/	/
Cc1ccc(C)n1Cc1ccc(C(=O)O)cc1	3.5µM*	/	4µM*	6.7µM*	2.8µM*	3.2µM*
COc1ccc(C2CC(=O)N3CN(Cc4ccco4)CSC3=C2C#N)cc1 (centres undefined)	2%	/	3%	-18%	-31%	-11%
C=CCOc1ccc(-c2n[nH]c(=S)o2)cc1	2%	-60*	3%	-4%	-3%	4%
O=C(OCC(=O)N1CCCC1=O)c1nc(Cl)c(Cl)c(Cl)c1Cl	45µM*	-20	-8%	-21%	-6%[11.6 µM]	-11%
CC1CC(C)CN(C(=O)C(C)N2CCN(S(=O)(=O)c3cccs3)CC2)C1 (centres undefined)	-2%[56.1 µM]	-5	6%	-3%	4%	-1%
